Data from PubChem BioAssay (NCI).
About 83,000 compounds went through this panel and 20% of them were active in at least one assay; those are over-represented in the sample as a whole.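 96-well plates, one dose, 48 hours. Percent growth reported; active if below 10.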 A number with no mark means an inactive call. Active and inactive are the calls of the source.

Columns and labels:
Assay in all cases: NCI-60 one-dose screen, 48 h (100 = growth as untreated, 0 = no growth, -100 = all killed)
Settings in all cases: 10 µM unless noted
T-47D breast = test system: T-47D breast
BT-549 breast = test system: BT-549 breast
MDA-MB-435 melanoma = test system: MDA-MB-435 melanoma
SW-620 colon = test system: SW-620 colon
MCF7 breast = test system: MCF7 breast
HCT-116 colon = test system: HCT-116 colon
HCC-2998 colon = test system: HCC-2998 colon
KM12 colon = test system: KM12 colon

Row | Structure (SMILES) | growth (T-47D breast) | growth (BT-549 breast) | growth (MDA-MB-435 melanoma) | growth (SW-620 colon) | growth (MCF7 breast) | growth (HCT-116 colon) | growth (HCC-2998 colon) | growth (KM12 colon)
1 | C#Cc1cccc(Nc2ncnc3ccc(-c4cnc(Cl)c(NS(C)(=O)=O)c4)cc23)c1 | -46.8% (active) | -35.4% (active) | -55.2% (active) | 2.56% (active) | -0.512% (active) | -55% (active) | -62.5% (active) | -54.3% (active)
2 | CN(C)c1ccc(/C=N/NC(=O)CSc2nc3sc4c(c3c(=O)n2-c2ccccc2)CCCCC4)cc1 | 61.5% | 71.2% | 33.2% | 27.2% | 35% | 7.89% (active) | 39.4% | 38.5%
3 | Cc1ccc(Nc2oc(-c3ccccc3)nc2[P+](c2ccccc2)(c2ccccc2)c2ccccc2)cc1 | -28.5% (active) | -21.5% (active) | -62.8% (active) | -48.2% (active) | -20.2% (active) | -66.4% (active) | -89.4% (active) | -51.5% (active)
4 | CCCCC1=C(Br)C(=O)c2ncccc2C1=O | 71.2% | 94.4% | 105% | 60.2% | 89.5% | 62.6% | 108% | 96.9%
5 | CC(C)(C)n1cc(-c2ccnc(NCCNS(=O)(=O)c3cccc4ccccc34)c2)c(-c2cccc(O)c2)n1 | 31.4% | 60.5% | 78.6% | 35.8% | 49.4% | 46.5% | 66.3% | 57.5%
6 | O=C(CN1C(=O)NC2NC(=O)NC21)N/N=C/c1cccc([N+](=O)[O-])c1 (configuration not stated) | 107% | 102% | 98.1% | 105% | 91.8% | 116% | 118% | 104%
7 | Nc1ncc(-c2ccc3ncnc(N4CCc5cc(F)c(Cl)cc54)c3c2)cc1C(F)(F)F | 20.4% | 14.8% | 0.606% (active) | 38.2% | 8.11% (active) | 21.3% | 36.2% | 40.2%
8 | CC1(C)CC[C@]2(CO)CC[C@]3(C)[C@H](CC[C@@H]4[C@@]5(C)CC[C@H](O)C(C)(C)[C@@H]5CC[C@]43C)[C@H]2[C@H]1O | 75.1% | 96.2% | 91.5% | 84.9% | 69.2% | 42.8% | 101% | 65.2%
9 | Brc1ccc(-c2nn(-c3ccccc3)cc2-c2nn[nH]n2)s1 | 89.6% | 93.2% | 103% | 97.1% | 86.7% | 88.5% | 97.6% | 99.7%
10 | O=C(/C=C/C12c3ccccc3C(c3ccccc31)C1C(=O)NC(=O)C12)c1cccs1 (configuration not stated) | 39.9% | 33.5% | 4.93% (active) | 27.1% | 14.2% | 14.4% | 99.4% | 22.6%
11 | O=C(OCC(O)C(=O)NC12CC3CC(CC(C3)C1)C2)c1cccc(Br)c1 (configuration not stated) | 93.2% | 115% | 97% | 99.2% | 91.7% | 99% | 114% | 107%
12 | COc1cc(C2CC(c3cccc(Nc4ccncc4)c3)=Nc3c(N)ncnc3N2)cc(OC)c1OC (configuration not stated) | 62.2% | 113% | 69.7% | 90.6% | 57.6% | 87.9% | 95.4% | 69%
13 | Cc1ccc(C23CCC(=O)N2CCc2cncn23)cc1 (configuration not stated) | 91.2% | 100% | 101% | 97.7% | 97.9% | 104% | 107% | 101%
14 | COc1ccc(/C(C)=C(\c2ccc(Cl)cc2)c2ccc(OCCCN(C)C)cc2)cc1 | 58.1% | 82.3% | 39% | 46.3% | 36.9% | 37.4% | 100% | 56.5%
